The record followed here is PubChem BioAssay (NCI).

Experiment [1] in a line: NCI Yeast Anticancer Drug Screen. Data for the rad50 strain (AID 155).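 Also: 0% = growth of vehicle-only cultures of the same strain.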 The settings on record: S. cerevisiae rad50 strain growth inhibition, active compounds read high. The essentials: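 Yeast carrying a defined DNA repair defect were exposed to test compounds, and growth was compared with vehicle-treated controls to give percent inhibition.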
A short description of experiment [2]: NCI Yeast Anticancer Drug Screen. Data for the mec2-1 strain (AID 157). The settings on record: S. cerevisiae mec2-1 strain, active compounds read high. The essentials:
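Mutant yeast (mec2-1) grown with compound; growth inhibition relative to vehicle control reported.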

A short description of experiment [3]: NCI Yeast Anticancer Drug Screen. Data for the sgs1 mgt1 strain (AID 161).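 Also: 0% = growth of cultures given vehicle only.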 The settings on record: S. cerevisiae sgs1 mgt1 strain, active compounds read high. The essentials:
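Compounds are added to genetically altered yeast, and growth is compared with cultures given vehicle alone to give percent inhibition.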

The nature of experiment [4]: NCI Yeast Anticancer Drug Screen. Data for the cln2 rad14 strain (AID 165).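 Also: 0% = growth equal to vehicle treated cultures.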 The settings on record: S. cerevisiae cln2 rad14 strain, active compounds read high. The essentials: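 Readout is yeast growth inhibition versus vehicle-treated controls, using a strain with cln2 and rad14 alterations exposed to compound.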
Experiment [5] in a line: NCI Yeast Anticancer Drug Screen. Data for the bub3 strain (AID 167). The conditions noted are these: S. cerevisiae bub3 mutant strain, active compounds read high. The essentials:
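Compounds were applied to a genetically altered yeast strain carrying a cell-cycle control defect. Growth inhibition was scored against vehicle-treated controls.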

Experiment [6] in a line: NCI Yeast Anticancer Drug Screen. Data for the mlh1 rad18 strain (AID 175). The conditions noted are these: S. cerevisiae mlh1 rad18 strain growth inhibition, active compounds read high. The essentials: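 Genetically defined yeast (DNA repair-deficient) exposed to compounds; growth inhibition determined relative to vehicle.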
The mark [7] stands for this setting: at 5.0 µM (retest, dose inferred, filed as 0.5).
The mark [8] stands for this setting: at 50.0 µM (retest, dose inferred, filed as 5.0).

The panel holds about 79,000 compounds, 15% with a hit somewhere; the sample as a whole holds those more often. Values without a mark were called inactive. Calls of active or inactive are those of the source. Rule as the data show it: active = growth inhibition above about 70%; inactive = the rest.

As to `C/C=C1/C(=O)O[C@]23C=C[C@@H]4C(C(=O)OC)=CO[C@H](O[C@@H]12)[C@@H]43`, the growth inhibition in experiment [1] (setting [7]) was 28%; in experiment [1] (setting [8]), 82% (active); in experiment [1] (at 50.0 µM), 91.9% (active); in experiment [2] (setting [7]), 41%; in experiment [2] (setting [8]) it was 98% (active); in experiment [2] (at 50.0 µM), 93.8% (active). Besides, the growth inhibition is 63% in experiment [3] (setting [7]); 98% (active) in experiment [3] (setting [8]); 93.6% (active) in experiment [3] (at 50.0 µM); 32% in experiment [4] (setting [7]); 64% in experiment [4] (setting [8]); 89.5% (active) in experiment [4] (at 50.0 µM). For the same compound, the growth inhibition in experiment [5] (setting [7]) is 61%; in experiment [5] (setting [8]) it was 96% (active); in experiment [5] (at 50.0 µM), 92.5% (active); in experiment [6] (setting [7]), 88% (active); in experiment [6] (setting [8]), 98% (active); in experiment [6] (at 50.0 µM) it was 66%.
For `O=[As](O)(O)c1ccc(Cc2ccc([As](=O)(O)O)cc2)cc1`, the growth inhibition in experiment [1] (setting [7]) was 82% (active); in experiment [1] (setting [8]), 100% (active); in experiment [1] (at 50.0 µM), 99.2% (active); in experiment [2] (setting [7]), 62%; in experiment [2] (setting [8]), 100% (active); in experiment [2] (at 50.0 µM), 99.5% (active). Further, the growth inhibition in experiment [3] (setting [7]) is 26%; in experiment [3] (setting [8]), 99% (active); in experiment [3] (at 50.0 µM), 99% (active); in experiment [4] (setting [7]) it was 59%; in experiment [4] (setting [8]), 99% (active); in experiment [4] (at 50.0 µM) it was 98.5% (active). For the same compound, the growth inhibition is 66% in experiment [5] (setting [7]); 100% (active) in experiment [5] (setting [8]); 99.1% (active) in experiment [5] (at 50.0 µM); 78% (active) in experiment [6] (setting [7]); 99% (active) in experiment [6] (setting [8]); 99.2% (active) in experiment [6] (at 50.0 µM).
As for `CCC[CH2][Pb]([CH2]CCC)([CH2]CCC)[n]1ccnc1`, the growth inhibition was 99% (active) in experiment [1] (setting [7]); 99% (active) in experiment [1] (setting [8]); 90.2% (active) in experiment [1] (at 50.0 µM); 99% (active) in experiment [2] (setting [7]); 99% (active) in experiment [2] (setting [8]); 92.7% (active) in experiment [2] (at 50.0 µM). Moreover, the growth inhibition is 98% (active) in experiment [3] (setting [7]); 98% (active) in experiment [3] (setting [8]); 93.7% (active) in experiment [3] (at 50.0 µM); 97% (active) in experiment [4] (setting [7]); 99% (active) in experiment [4] (setting [8]); 91.6% (active) in experiment [4] (at 50.0 µM). Also, the growth inhibition was 99% (active) in experiment [5] (setting [7]); 93% (active) in experiment [5] (setting [8]); 92.2% (active) in experiment [5] (at 50.0 µM); 99% (active) in experiment [6] (setting [7]); 99% (active) in experiment [6] (setting [8]); 91% (active) in experiment [6] (at 50.0 µM).
In the case of `C[CH2][Pb]([CH2]C)([CH2]C)[O]C(=O)COc1ccc(Cl)cc1Cl`, the growth inhibition in experiment [1] (setting [7]) was 29%; in experiment [1] (setting [8]), 84% (active); in experiment [1] (at 50.0 µM) it was 91.5% (active); in experiment [2] (setting [7]) it was 14%; in experiment [2] (setting [8]), 89% (active); in experiment [2] (at 50.0 µM), 95.1% (active). Moreover, the growth inhibition in experiment [3] (setting [7]) was 3%; in experiment [3] (setting [8]), 94% (active); in experiment [3] (at 50.0 µM), 95% (active); in experiment [4] (setting [7]) it was 2%; in experiment [4] (setting [8]) it was 91% (active); in experiment [4] (at 50.0 µM), 85.7% (active). The growth inhibition is -4% in experiment [5] (setting [7]); 95% (active) in experiment [5] (setting [8]); 95.6% (active) in experiment [5] (at 50.0 µM); 29% in experiment [6] (setting [7]); 96% (active) in experiment [6] (setting [8]); 97% (active) in experiment [6] (at 50.0 µM).
Regarding `CC1=C(N2CC2)C(=O)c2nc3n(c2C1=O)CCC3OC(=O)CCl` (stereo not given), the growth inhibition in experiment [1] (setting [7]) is 28%; in experiment [1] (setting [8]) it was 61%; in experiment [1] (at 50.0 µM), 46.5%; in experiment [2] (setting [7]), 6%; in experiment [2] (setting [8]) it was 47%; in experiment [2] (at 50.0 µM), 57%. In addition, the growth inhibition in experiment [3] (setting [7]) is 18%; in experiment [3] (setting [8]), 60%; in experiment [3] (at 50.0 µM), 72.2% (active); in experiment [4] (setting [7]), 5%; in experiment [4] (setting [8]), 31%; in experiment [4] (at 50.0 µM) it was 57.9%. Besides, the growth inhibition is 24% in experiment [5] (setting [7]); 19% in experiment [5] (setting [8]); 6% in experiment [5] (at 50.0 µM); 23% in experiment [6] (setting [7]); 67% in experiment [6] (setting [8]); 66.1% in experiment [6] (at 50.0 µM).
For `NNc1ccccc1`, the growth inhibition in experiment [1] (setting [7]) is 13%; in experiment [1] (setting [8]), 97% (active); in experiment [1] (at 50.0 µM), 98.6% (active); in experiment [2] (setting [7]), 1%; in experiment [2] (setting [8]), 95% (active); in experiment [2] (at 50.0 µM) it was 97.3% (active). Further, the growth inhibition in experiment [3] (setting [7]) was 3%; in experiment [3] (setting [8]), 98% (active); in experiment [3] (at 50.0 µM) it was 98.8% (active); in experiment [4] (setting [7]), 0%; in experiment [4] (setting [8]) it was 96% (active); in experiment [4] (at 50.0 µM), 96.8% (active). Besides, the growth inhibition in experiment [5] (setting [7]) was 9%; in experiment [5] (setting [8]) it was 98% (active); in experiment [5] (at 50.0 µM), 96.2% (active); in experiment [6] (setting [7]), 15%; in experiment [6] (setting [8]) it was 98% (active); in experiment [6] (at 50.0 µM), 98.6% (active).
For the compound `COc1cc([N+](=O)[O-])c2ncccc2c1[N+](=O)[O-]`, the growth inhibition in experiment [1] (setting [7]) was -1%; in experiment [1] (setting [8]), 23%; in experiment [1] (at 50.0 µM), 85% (active); in experiment [2] (setting [7]) it was -5%; in experiment [2] (setting [8]) it was 13%; in experiment [2] (at 50.0 µM) it was 52.4%. Besides, the growth inhibition in experiment [3] (setting [7]) was -2%; in experiment [3] (setting [8]), 26%; in experiment [3] (at 50.0 µM) it was 74.5% (active); in experiment [4] (setting [7]), -5%; in experiment [4] (setting [8]) it was -9%; in experiment [4] (at 50.0 µM), 53.6%. Also, the growth inhibition in experiment [5] (setting [7]) was -11%; in experiment [5] (setting [8]), 12%; in experiment [5] (at 50.0 µM), 39.4%; in experiment [6] (setting [7]), 13%; in experiment [6] (setting [8]), 45%; in experiment [6] (at 50.0 µM), 93.6% (active).
Consider `CC1(C)C2CCC([CH2][Hg][Cl])C1C2` (stereo not given), for which the growth inhibition was 99% (active) in experiment [1] (setting [7]); 98% (active) in experiment [1] (setting [8]); 98.8% (active) in experiment [1] (at 50.0 µM); 100% (active) in experiment [2] (setting [7]); 95% (active) in experiment [2] (setting [8]); 99.2% (active) in experiment [2] (at 50.0 µM). The growth inhibition was 100% (active) in experiment [3] (setting [7]); 97% (active) in experiment [3] (setting [8]); 99.2% (active) in experiment [3] (at 50.0 µM); 99% (active) in experiment [4] (setting [7]); 98% (active) in experiment [4] (setting [8]); 99% (active) in experiment [4] (at 50.0 µM). Further, the growth inhibition in experiment [5] (setting [7]) was 99% (active); in experiment [5] (setting [8]) it was 98% (active); in experiment [5] (at 50.0 µM) it was 99.3% (active); in experiment [6] (setting [7]) it was 100% (active); in experiment [6] (setting [8]), 98% (active); in experiment [6] (at 50.0 µM) it was 99% (active).
With `CCCCCCCCCCC(=O)O.[Pb]`, the growth inhibition in experiment [1] (setting [7]) was -14%; in experiment [1] (setting [8]) it was 2%; in experiment [1] (at 50.0 µM), 55.5%; in experiment [2] (setting [7]) it was -10%; in experiment [2] (setting [8]), 6%; in experiment [2] (at 50.0 µM), 5.05%. Further, the growth inhibition in experiment [3] (setting [7]) was -7%; in experiment [3] (setting [8]) it was 9%; in experiment [3] (at 50.0 µM), 38.5%; in experiment [4] (setting [7]) it was -2%; in experiment [4] (setting [8]) it was -1%; in experiment [4] (at 50.0 µM), 14.2%. Further, the growth inhibition in experiment [5] (setting [7]) was -1%; in experiment [5] (setting [8]), -4%; in experiment [5] (at 50.0 µM) it was -16.1%; in experiment [6] (setting [7]), -5%; in experiment [6] (setting [8]), -12%; in experiment [6] (at 50.0 µM) it was 68.2%.
With `CN(C)[PH+](N(C)C)N(C)C.CN(C)[PH+](N(C)C)N(C)C.[C-]#[O+].[C-]#[O+].[C-]#[O+].[C-]#[O+].[C-]#[O+].[C-]#[O+].[Co].[Co].[Hg]`, the growth inhibition was 3% in experiment [1] (setting [7]); 16% in experiment [1] (setting [8]); 98.2% (active) in experiment [1] (at 50.0 µM); 3% in experiment [2] (setting [7]); 16% in experiment [2] (setting [8]); 99.7% (active) in experiment [2] (at 50.0 µM). Besides, the growth inhibition is 1% in experiment [3] (setting [7]); 9% in experiment [3] (setting [8]); 99.6% (active) in experiment [3] (at 50.0 µM); -3% in experiment [4] (setting [7]); 2% in experiment [4] (setting [8]); 99.2% (active) in experiment [4] (at 50.0 µM). Besides, the growth inhibition in experiment [5] (setting [7]) is 2%; in experiment [5] (setting [8]), 13%; in experiment [5] (at 50.0 µM), 99.5% (active); in experiment [6] (setting [7]) it was 5%; in experiment [6] (setting [8]) it was 20%; in experiment [6] (at 50.0 µM), 98.8% (active).
